# PubChem BioAssay AID1159606 (Sanford-Burnham Center for Chemical Genomics, 2016)
# Screen size: about 360,000 compounds; about 7,300 (2%) were called active. The entries come from a sample that favours actives as a whole. Values without a mark were called inactive. Cut-off read from the data, not from the text of the source: active = inhibition above about 50%; inactive = the rest.
# Experiment: blockers of TWEAK-induced Fn14 reporter activity – luciferase reporter cells, uHTS, primary screen (AID 1159606)
# Conditions: TWEAK-stimulated Fn14 reporter cells, luciferase luminescence, 8 h; at 10 µM; stronger effect = higher value
row,SMILES,inhibition
1,CCOc1ccc(CN2CCNC(=O)C2CC(=O)NCCCC2CCCC2)cc1 (stereo unspecified),7.15%
2,CCN(CCCNC(=O)CCn1c(=O)[nH]c2ccsc2c1=O)c1ccccc1,-1.46%
3,O=C(c1ccc2c(c1)N(Cc1ccc(F)cc1)C(=O)CS2)N1CCOCC1,-16.2%
4,O=C(NCc1cccc(C(F)(F)F)c1)c1cccc(S(=O)(=O)N2CCN(Cc3ccccc3)CC2)c1,15.4%
5,CC[C@@H]1CC2=C(C(=O)OC(C)(C)O2)[C@@H](CC)O1,1.77%
6,O=C(CN1C(=O)/C(=C\c2ccc(C(F)(F)F)cc2)Sc2ccccc21)NCc1ccco1,27.1%
7,COc1cccc(N2CCN(C(=O)Nc3ccc4c(c3)NC(=O)CO4)CC2)c1,8.92%
8,Cc1nc(N2CCN(c3ccccn3)CC2)c2c(C)c(C(=O)Nc3ccc(F)c(Cl)c3)sc2n1,66.9% (active)
9,CC(C)C[C@H]1CNC(=O)C(=O)N1C[C@H]1CCCN1C[C@H](Cc1ccc(O)cc1)N1C[C@H](CC(C)C)N(CC2CCCCCC2)C(=O)C1=O,1.64%
10,Cc1cc2oc(C(=O)Nc3c(C)n(C)n(-c4ccccc4)c3=O)c(C)c2cc1Cl,4.85%
11,COCC1CCCCN1C(=O)c1cc(COc2ccc(C)c(C)c2)on1 (stereo unspecified),-33.8%
12,O=C1OC(/C=C/c2ccccc2)=NC/1=C/c1ccco1,51% (active)
13,O=C1c2ccccc2C(=O)N1CC1c2ccccc2CCN1S(=O)(=O)c1ccccc1 (stereo unspecified),4.13%
14,CCN(CCCNC(=O)c1ccc2c(c1)NC(=O)CN2C)c1cccc(C)c1,82.5% (active)
15,Cc1nc(N2CCOCC2)c2c(C)c(C(=O)Nc3ccc(C(F)(F)F)cc3)sc2n1,-3.25%
16,COc1cccc(/C=C(/CC(=O)Nc2ccc(N3CCOCC3)cc2)c2nc3ccccc3s2)c1,62.8% (active)
17,CCOC(=O)c1c(C)oc2cc(Sc3ccccc3)c(O)c(O)c12,-4.97%
18,COc1ccc(C(=O)CSc2n[nH]c(N)n2)cc1,-14.2%
19,COc1cccc(-c2cc(NC(C)=O)c3ncc(-c4cccc(C(C)=O)c4)n3c2)c1,12.6%
20,CCOC(=O)c1cc(-c2sc(NC(=O)c3ccccc3)nc2C)n(Cc2ccccc2)n1,54.7% (active)
21,Cc1cc(NS(=O)(=O)c2ccc(NC(=O)c3cccnc3)cc2)nc(C)n1,14.2%
22,CCCCCCN1CCN(C2CN(Cc3cn(CCCCCC)nn3)S(=O)(=O)C2)CC1 (stereo unspecified),6.81%
23,O=C(O)Cc1ccc(NCc2ccccc2Cl)cc1,22.4%
24,COc1ccc(S(=O)(=O)Nc2ccc3oc(C)c(C(C)=O)c3c2)cc1,54.4% (active)
25,CCC1OC(C2CC2)CC2=C1C(=O)OC(C)(C)O2 (stereo unspecified),6.62%
26,CC1=NNC(=O)C1Cc1c(Cl)cccc1Cl (stereo unspecified),4.96%
